We go through 40 compounds from PubChem BioAssay AID1540 (National Center for Advancing Translational Sciences (NCATS), 2009).

Structures are written as SMILES. “And” between values parts separate entries of the source, which are not always exact repeats. Equal values may be shown once. Results filed as inconclusive are left out. Some structures have more than one record in an assay (separate samples or runs), and their calls can disagree. The source made the active and inactive calls. Calls follow the shape of the dose curve; as a rule, active = well fitted activation curve with a large enough effect; inconclusive = small, poorly fitted or top-dose-only effect, or effect the other way; inactive = flat fitted curve, though single readings scatter.

Pyruvate kinase PKM (Homo sapiens), sequence (P14618 whole entry, looked up, canonical isoform): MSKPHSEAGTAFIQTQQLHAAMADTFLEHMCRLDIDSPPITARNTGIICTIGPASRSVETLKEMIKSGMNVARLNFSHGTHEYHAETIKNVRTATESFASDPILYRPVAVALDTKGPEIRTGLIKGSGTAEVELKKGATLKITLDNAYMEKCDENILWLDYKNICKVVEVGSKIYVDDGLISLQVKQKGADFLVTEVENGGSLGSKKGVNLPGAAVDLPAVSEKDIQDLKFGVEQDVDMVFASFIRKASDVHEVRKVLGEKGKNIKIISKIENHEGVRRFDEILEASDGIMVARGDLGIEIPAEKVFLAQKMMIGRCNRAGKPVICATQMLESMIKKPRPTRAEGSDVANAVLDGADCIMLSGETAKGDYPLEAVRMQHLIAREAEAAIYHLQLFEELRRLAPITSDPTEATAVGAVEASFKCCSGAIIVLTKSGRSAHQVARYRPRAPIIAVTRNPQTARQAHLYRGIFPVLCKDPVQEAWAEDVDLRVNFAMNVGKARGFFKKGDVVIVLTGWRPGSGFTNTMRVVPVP

This assay has as its target Pyruvate kinase PKM (Homo sapiens) (UniProt P14618). Put plainly: Secondary assay for Activators of Human Pyruvate Kinase M2 isoform. As to conditions: purified hPK-M2, LDH-coupled NADH fluorescence kinetic; series mostly up to 57.5 µM. An excerpt: Confirmatory assay NIH Chemical Genomics Center [NCGC] Matthew G. Vander Heiden, M.D., Ph.D. [Harvard Medical School, 77 Avenue Louis Pasteur, Boston, MA 02115] NCGC Assay Overview: Human pyruvate kinase muscle 2 (hPK-M2)enzyme was supplied as a highly purified (>95% pure) preparation from Harvard Medical School and a secondary assay was used to evaluate compounds. This assay couples the formation of pyruvate from hPK-M2 using lactate dehydrogenase (LDH) and NADH. The depletion of NADH is followed in a fluorescent-based kinetic assay that follows the formation of pyruvate to lactate, as catalyzed LDH (described by Hannaert et al., 2002)1 Pyruvate kinase substrates, PEP and ADP, were present in the assay at 0.1 mM and 4 mM respectively. In this kinetic assay initial rates were determined by following the fluorescence of NADH depletion.
NCGC Assay Protocol Summary: Three uL of substrate mix (final concentration, 50 mM Tris-Cl pH 8.0, 200 mM KCl, 15 mM MgCl2, 0.1 mM PEP, 4.0 mM ADP, and 0.2 mM NADH) was dispensed into black-solid 1536 well plates. 23 nL of compounds were delivered by a pin tool and 1 uL of enzyme mix (final concentrations, 10 nM hPK-M2 and 1 uM of LDH) was added. Plates were immediately placed in ViewLux (Perkin Elmer) and NADH fluorescence was determined at 30 second exposure intervals for between 3 and 6 minutes. Data were normalized to the uninhibited and EC100 activation using known activators such as fructose-bis-phosphate.
Take `O=C1CN(S(=O)(=O)c2c(F)cccc2F)CCN1S(=O)(=O)c1ccc2c(c1)OCCO2`: the Potency was 2510 nM (active).
On to `Cn1c2cc(C#N)sc2c2cnn(Cc3ccccc3F)c(=O)c21`, for which the Potency is 355 nM (active).
`Cc1cc2c(s1)c1cnn(Cc3ccc(C)c(F)c3F)c(=O)c1n2C`: the Potency was 141 nM (active).
As for `Cn1c2cc(B(O)O)sc2c2cnn(Cc3ccccc3F)c(=O)c21`, the Potency is 15800 nM (active).
Take `COC(=O)c1cc2c(s1)c1cnn(Cc3ccccc3F)c(=O)c1n2C`: the Potency is 355 nM (active).
In the case of `CC(O)c1cc2c(s1)c1cnn(Cc3ccccc3F)c(=O)c1n2C` (stereo not given) it was 398 nM (active); in that of `C[C@H]1CN(S(=O)(=O)c2ccc3c(c2)OCCO3)CCN1S(=O)(=O)c1c(F)cccc1F`, 5010 nM (active); in that of `COc1ccc(S(=O)(=O)N2CCN(S(=O)(=O)c3c(F)cccc3F)CC2)cc1`, “inactive and 141 nM (active)”.
As for `COc1cc(F)c(S(=O)(=O)N2CCN(S(=O)(=O)c3cccc(N)c3)CC2)c(F)c1`, the Potency was 73 nM (active).
Consider `CC(=O)Nc1ccc(S(=O)(=O)N2CCN(S(=O)(=O)c3ccc4c(c3)OCCO4)CC2)cc1`, for which the Potency is 919 nM (active).
For `C=Cc1cc2c(s1)c1cnn(Cc3ccccc3F)c(=O)c1n2C`, the Potency is 562 nM (active).
In the case of `COc1cc(F)c(S(=O)(=O)N2CCN(S(=O)(=O)c3ccc(N)cc3)CC2)c(F)c1`, the Potency was 183 nM (active).
Consider `Cc1cc2c(s1)c1cnn(Cc3c(F)cccc3Cl)c(=O)c1n2C`, for which the Potency was 158 nM (active).
In the case of `C[C@@H]1CN(S(=O)(=O)c2ccc3c(c2)OCCO3)CCN1S(=O)(=O)c1c(F)cccc1F` it was 3550 nM (active).
For the compound `COc1ccc(Cn2ncc3c4sc(C)cc4n(C)c3c2=O)cc1F`, the Potency is 1120 nM (active).
For `Nc1cc(S(=O)(=O)N2CCN(S(=O)(=O)c3ccc4c(c3)OCCO4)CC2)ccn1`, the Potency entry is “inactive”.
Take `Cn1c2cc(Br)sc2c2cnn(Cc3ccc(F)cc3)c(=O)c21`: the Potency is 794 nM (active).
As to `Cc1cc2c(s1)c1c(C)nn(Cc3ccc(F)cc3)c(=O)c1n2C`, the Potency is 2820 nM (active).
Take `CC1(C)CCc2cc(S(=O)(=O)N3CCN(S(=O)(=O)c4c(F)cccc4F)CC3)ccc2O1`: the Potency is 5.01 µM (active) and 631 nM (active).
In the case of `Cn1ccc2cc(S(=O)(=O)N3CCN(S(=O)(=O)c4c(F)cccc4F)CC3)ccc21` it was 1410 nM (active).
Regarding `CCn1c2cc(C)sc2c2cnn(Cc3ccccc3F)c(=O)c21`, the Potency was 5010 nM (active).
In the case of `COc1cc(F)c(S(=O)(=O)N2CCN(S(=O)(=O)c3ccco3)CC2)c(F)c1`, the Potency is 116 nM (active).
As to `COc1ccc(S(=O)(=O)N2CCN(S(=O)(=O)c3ccc(OC)cc3)CC2)cc1`, the Potency is 398 nM (active) and 282 nM (active).
As to `O=C(N1CCc2ccc(S(=O)(=O)N3CCN(S(=O)(=O)c4ccc5c(c4)OCCO5)CC3)cc2C1)C(F)(F)F`, the Potency is 1120 nM (active).
In the case of `CCOC(=O)CCc1cc(F)c(S(=O)(=O)N2CCN(S(=O)(=O)c3ccc4c(c3)OCCO4)CC2)cc1F` it was 10000 nM (active); in that of `C=CCc1cc(F)c(S(=O)(=O)N2CCN(S(=O)(=O)c3ccc4c(c3)OCCO4)CC2)cc1F`, 2000 nM (active).
`Cc1cc2c(s1)c1cnn(Cc3ccc(F)cc3F)c(=O)c1n2C`: the Potency was 178 nM (active).
In the case of `CNc1cccc(S(=O)(=O)N2CCN(S(=O)(=O)c3ccc4c(c3)OCCO4)CC2)c1` it was “inactive”; in that of `COc1cc(F)c(S(=O)(=O)N2CCN(S(=O)(=O)c3cccc(NC(C)=O)c3)CC2)c(F)c1`, 1030 nM (active); in that of `Nc1cccc(S(=O)(=O)N2CCN(S(=O)(=O)c3c(F)cccc3F)CC2)c1`, 206 nM (active).
In the case of `COc1cccc(Cn2ncc3c4sc(B(O)O)cc4n(C)c3c2=O)c1` it was 17800 nM (active).
In the case of `Cc1nc2ccc(S(=O)(=O)N3CCN(S(=O)(=O)c4c(F)cccc4F)CC3)cc2s1`, the Potency is 631 nM (active).
Turning to `Cc1ccc(Cn2ncc3c4sc(C)cc4n(C)c3c2=O)c(C)c1`, the Potency was 1780 nM (active).
In the case of `Cn1c2cc(Br)sc2c2cnn(Cc3c(F)cccc3Cl)c(=O)c21` it was 794 nM (active).
In the case of `O=S(=O)(c1ccc2c(c1)OCCO2)N1CCN(S(=O)(=O)c2cc(F)c(F)cc2F)CC1`, the Potency was 562 nM (active).
With `COc1cc(F)c(S(=O)(=O)N2CCN(S(=O)(=O)c3ccc4c(c3)OCCO4)CC2)c(F)c1`, the Potency was 562 nM (active).
In the case of `C[C@H]1CN(S(=O)(=O)c2c(F)cccc2F)CCN1S(=O)(=O)c1ccc2c(c1)OCCO2`, the Potency is 5010 nM (active).
`Cn1c2cc(S(C)(=O)=O)sc2c2cnn(Cc3ccccc3F)c(=O)c21`: the Potency was 447 nM (active).
Consider `Cc1cc2c(s1)c1cnn(Cc3cccc(F)c3)c(=O)c1n2C`, for which the Potency was 1260 nM (active).
Regarding `COCCCc1cc(F)c(S(=O)(=O)N2CCN(S(=O)(=O)c3ccc4c(c3)OCCO4)CC2)cc1F`, the Potency was 3160 nM (active).
